Anesthetic bind – binds horse apoferritin like a general anesthetic. apoferritin/1-aminoanthracene competitive binding, fluorescence. 350,000 tested, 0.074% active. Potency, µM (titrated, usually from 77.5 µM), usual class: inhibitors. AID 485281; further: nearly all actives have a fitted effect of over 20% in size
Target sequence (P02791 2-175 limits assumed): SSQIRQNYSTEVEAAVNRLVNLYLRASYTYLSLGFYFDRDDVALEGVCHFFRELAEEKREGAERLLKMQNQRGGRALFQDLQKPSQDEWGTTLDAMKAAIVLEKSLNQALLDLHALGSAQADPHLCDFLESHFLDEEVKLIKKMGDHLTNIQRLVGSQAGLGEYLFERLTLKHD
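In PBS, apoferritin at 10 uM is loaded with 1-AMA from a 50% saturated solution. After 10 min of compound exposure at ambient temperature, reduced 535 nm fluorescence indicates probe displacement.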
D2 PAM-1 – D2 dopamine receptor (human) potentiation; 340,000 tested, 0.34% active; HEK293 T-REx D2, calcium flux, EC20 dopamine potentiation; AID 485347; potentiation, % at 10 µM; P14416;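 active means potentiation over 3 SD above the plate norm, cut at about 30% in these data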
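Calcium flux readout, no-wash dye, 1 read/s. Inducible HEK293 Trex D2 line, overnight 30 C. Compound alone 180 s (agonist flags), then EC20 dopamine, another 180 s to score potentiation.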
D2 ag-1 – D2 dopamine receptor (human) agonism; 340,000 tested, 0.53% active; AID 485358; HEK293 T-REx D2 cells, calcium flux agonist mode; P14416; activation, % at 2 µM;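 active means activation over 3 SD above normal in the single-dose calcium agonist read, cut at about 30% in these data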
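Agonism scored from kinetic calcium signal (1 read/sec, 180 s) following compound pin transfer, after a 10 s baseline. Cells: HEK293 Trex line expressing inducible D2 receptor coupled to calcium, dye-loaded after overnight culture at 30 C.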
D2 antagonist – antagonists of human D2 dopamine receptor; P14416; HEK293 TREx D2 cells, calcium flux, dopamine EC80; inhibition, % at 10 µM; 340,000 tested, 2% active; in the data active means inhibition above about 30%; inactive means below that, where a call was filed
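Calcium mobilization kinetics were recorded at 1 s intervals in tetracycline-induced HEK293 T-REx D2 cells, first for 180 s after compound addition and then 180 s after EC80 dopamine.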
D2 ag-2 – human D2 receptor agonism in beta-arrestin assay; DiscoveRx PathHunter D2 beta-arrestin, luminescence, 90 min; 100% = 57 uM dopamine signal; activation, % (concentration not given with the values); 360,000 tested, 0.084% active; AID 624465; in the data active means activation above about 40%; inconclusive means between about 15% and that limit
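DiscoveRx PathHunter D2 beta-arrestin cells (2,100/well) attached overnight, then compound-stimulated 90 min at 37 C in HBSS/10 mM HEPES/0.1% Tween-20 buffer; beta-galactosidase complementation read by luminescence after 1 h at ambient temperature. Dopamine 57 uM final (EC100) as control.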
D2 PAM-2 – potentiates the human D2 dopamine receptor allosterically | potentiation, % (no concentration beside the values) | P14416 | 360,000 tested, 0.23% active | DiscoveRx D2 beta-arrestin cells, luminescence, 90 min; 100% = 57 uM dopamine signal; in the data active means potentiation above about 50%; inconclusive means mostly about 30% to 49%
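D2 cells co-treated with compound plus 50 nM dopamine (EC20) for 90 min at 37 deg C to detect potentiation. Beta-arrestin recruitment was read as enzyme-fragment luminescence after 1 h at ambient temperature. Full response was set by 57 uM dopamine.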
D3 ag – confirmation of human D3 dopamine receptor agonists, beta-arrestin; shares compounds with D2 ag-1; DiscoveRx D3 beta-arrestin cells, luminescence, 90 min; Potency, µM (doses to about 76.9 µM), usual class: activators; 2,300 tested, 4% active; further: nearly all actives have a fitted effect of over 70% in size
Target sequence (P35462 whole entry, looked up): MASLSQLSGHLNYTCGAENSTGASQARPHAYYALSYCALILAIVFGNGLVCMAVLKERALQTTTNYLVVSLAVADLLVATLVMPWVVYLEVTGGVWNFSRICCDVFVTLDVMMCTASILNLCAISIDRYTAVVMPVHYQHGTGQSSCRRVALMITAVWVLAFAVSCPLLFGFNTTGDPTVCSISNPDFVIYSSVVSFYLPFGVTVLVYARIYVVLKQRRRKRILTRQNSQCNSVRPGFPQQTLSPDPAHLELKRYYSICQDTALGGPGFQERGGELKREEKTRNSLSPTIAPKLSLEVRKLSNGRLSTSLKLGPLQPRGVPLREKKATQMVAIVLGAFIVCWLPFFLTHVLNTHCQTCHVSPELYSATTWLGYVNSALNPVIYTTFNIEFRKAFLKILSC
D2 ag-3 – activates human D2 dopamine receptor in D3 counterscreen. AID 720507. Potency, µM (highest dose often 76.9 µM), most hits filed as activators. 2,300 tested, 5.9% active. DiscoveRx PathHunter D2 beta-arrestin, luminescence, 90 min; response scale: percent relative to full dopamine signal. shares compounds with D2 ag-1; further: nearly all actives have a fitted effect of over 70% in size
Of the large screens only hits and unclear results are named; the others gave an inactive call (follow-up assays come after a bar, where shown). An excerpt weighted towards active compounds, which were near 2.5% of everything screened. Unless noted, the call rests on the fitted dose curve; in most records, active means well fitted curve in the direction sought with a large enough effect; inconclusive means small, poorly fitted or top-dose-only effect, or another doubt; inactive means no such curve, though single readings can be large; an effect the other way counts as inactive or inconclusive.

Cc1cccc(C(=O)NC(=S)NNC(=O)c2ccc(Cl)cc2)c1	D2 ag-1 75 | D3 ag inactive | D2 ag-3 inactive
CCc1ccccc1NC(=O)c1cc(S(=O)(=O)N2CCCC2)c[nH]1	none
Cc1ccc2nc(C3CCCN(C(=S)Nc4ccccc4C)C3)[nH]c2c1 (stereo unspecified)	none
Cc1cccc(N2CCN(Cc3nc(-c4cccc(Cl)c4)oc3C)CC2)n1	D2 ag-1 34.4 | D3 ag inactive | D2 ag-3 inactive
O=C(Cn1ncc2c3ccccc3n(Cc3ccccc3)c2c1=O)NC1CCCC1	none
COc1ccc(S(=O)(=O)N2CCc3ccccc32)cc1C(=O)OCC(=O)c1c(N)n(C)c(=O)n(C)c1=O	none
O=C(CCN1CCCCC1)c1ccc2c(c1)OCO2	none
O=C(CNc1ccccc1)N/N=C/c1c(O)ccc2ccccc12	none
NC[C@H](Cc1ccccc1)NCCCCC1CCCCC1	D2 ag-1 32.8 (no result: Anesthetic bind) | D3 ag inactive | D2 ag-3 inactive
COc1ccc(OC)c(NC(=O)CCN2CCN(C/C=C/c3ccccc3)CC2)c1	D2 ag-1 49 | D3 ag inactive | D2 ag-3 inactive
Cc1c(NC2=C(Cl)C(=O)N(c3ccccc3Cl)C2=O)c(=O)n(-c2ccccc2)n1C	D2 ag-1 44.4 | D3 ag inactive | D2 ag-3 inactive
COc1cc(/C=N/NS(=O)(=O)c2ccccc2)ccc1OS(=O)(=O)c1ccc(C)cc1	none
Cc1nc2ccccc2c(=O)n1/N=C/c1ccc2ccccc2c1O	none
COC(=O)COc1ccc2c(-c3ccc(OC)cc3)cc(=O)oc2c1	none
O=S(=O)(c1ccc(F)cc1)N1CCC(O)(c2ccc3c(c2)OCO3)CC1	none
CCC(=O)c1ccc(OCC(O)CN2CCN(c3ccc(F)cc3)CC2)cc1 (stereo unspecified)	D2 antagonist 31 | D3 ag inconclusive | D2 ag-3 inactive
CC(=O)c1cccc(OCC(O)CNCCOc2ccc(C)cc2)c1 (stereo unspecified)	D2 ag-1 53, D2 antagonist 42 | D3 ag inactive | D2 ag-3 inactive
O=C(NCCN1CCN(c2ccccc2)CC1)C1CCN(S(=O)(=O)N2CCOCC2)CC1	D2 ag-1 84, D2 antagonist 61, D2 ag-2 inconclusive | D3 ag inconclusive | D2 ag-3 inconclusive
CCCOC(=O)CSC1=C(C#N)C(c2ccccc2OCC)C(C#N)C(=O)N1 (stereo unspecified)	none (no result: D2 PAM-1, D2 ag-1, D2 antagonist)
CCOC(=O)C1CCN(C(=O)c2ccc(OCC(=O)N3CCOCC3)c(OC)c2)CC1	none (no result: Anesthetic bind)
Cc1ccc(COC(=O)c2[nH]c3c(c2C)C(=O)CC(c2ccc(N(C)C)cc2)C3)cc1 (stereo unspecified)	Anesthetic bind inconclusive (no result: D2 antagonist, D2 ag-2, D2 PAM-2)
COc1ccc(NC(=O)CN(C)C(=O)c2csc3c2CCCC3)cc1	none (no result: Anesthetic bind)
Cc1ccc(F)cc1NC(=O)CN1CCN(c2ccccn2)CC1	D2 antagonist 50.3, D2 ag-2 inconclusive | D3 ag inactive | D2 ag-3 inconclusive
CN(C)S(=O)(=O)n1cnc([C@@H]2[C@@H]3C(=O)OC[C@@H]3C[C@]23N=CN(Cc2ccccc2)C3=O)c1	D2 antagonist 31 (no result: Anesthetic bind) | D3 ag inactive | D2 ag-3 inactive
O=C(CC(NC(=O)c1ccccc1Cl)c1ccccc1)Nc1ccc2c(c1)OCO2 (stereo unspecified)	none (no result: D2 PAM-1, D2 ag-1, D2 antagonist)
Nc1ccc(S(=O)(=O)Nc2ccc(C(=O)c3ccccc3)cc2)cc1	Anesthetic bind inconclusive
Cc1cc(Cl)ccc1Oc1ncc(CN2CCN(c3ccccc3)CC2)s1	D2 ag-1 64.6, D2 antagonist 83.6, D2 ag-2 inconclusive | D3 ag inconclusive | D2 ag-3 31.6µM
Cc1ccc(CNC(=O)C(=O)NCC(c2cccs2)S(=O)(=O)c2ccc(C)cc2)cc1 (stereo unspecified)	none (no result: D2 antagonist, D2 ag-2, D2 PAM-2)
C#CCOCCOCCOCCNc1nc(N2CCN(C(=O)[C@H](CO)n3cc([C@@H](N)C(C)C)nn3)CC2)nc(N2CCN(C(=O)[C@H](CCCCN)n3cc([C@@H](N)[C@H](C)CC)nn3)CC2)n1	none (no result: Anesthetic bind, D2 PAM-1, D2 ag-1, D2 antagonist)
COCCNC(=O)c1ccc2c(c1)NC(=O)CS2	none
O=S(=O)(c1ccc(OCC(O)CN2CCN(c3ccccc3O)CC2)cc1)N1CCOCC1 (stereo unspecified)	D2 ag-1 71, D2 antagonist 69, D2 ag-2 inconclusive | D3 ag inconclusive | D2 ag-3 28µM
FCCCOc1ccc(CN2CCN(c3ccccc3F)CC2)cc1	none (no result: D2 ag-1, D2 antagonist) | D3 ag inconclusive | D2 ag-3 inconclusive
Nc1c(C(=O)N/N=C/c2ccc([N+](=O)[O-])cc2)sc2nnc(-c3ccccc3)c(-c3ccccc3)c12	none
Cc1ccccc1-c1ccc(/C=C2/SC(N3CCOCC3)=NC2=O)o1	D2 ag-1 72.6, D2 antagonist 82.6, D2 ag-2 48.7, D2 PAM-2 inconclusive | D3 ag inactive | D2 ag-3 inconclusive
C=C1CN(CC(=O)OC)S(=O)(=O)c2ccccc21	none
COc1ccc(OC)c(CN2CCN(C(=O)c3cccs3)CC2)c1	D2 ag-1 81.9, D2 antagonist 71.0, D2 ag-2 48.9, D2 PAM-2 inconclusive | D3 ag inactive | D2 ag-3 inconclusive
OC(COc1ccc2c(c1)OCO2)CN1CCN(c2ccc(F)cc2)CC1 (stereo unspecified)	D2 antagonist 76 | D3 ag inactive | D2 ag-3 inactive
COC(=O)c1scc(S(=O)(=O)c2ccccc2)c1N	none
COc1ccc(OC)c(NC(=S)NCc2ccccc2OC)c1	none
CCCN(C#N)c1nc(NCC)nc(NC(C)C)n1	none
COc1cccc(OCC(O)CN2CCN(c3ccccc3)CC2)c1 (stereo unspecified)	D2 ag-1 79, D2 antagonist 83, D2 ag-2 inconclusive | D3 ag inconclusive | D2 ag-3 inconclusive
O=c1[nH]n2c(C(F)(F)F)cc(C3CC3)nc2c1N=Nc1ccccc1	none (no result: D2 PAM-1, D2 ag-1, D2 antagonist)
COc1ccc(OCC(=O)N/N=C\c2ccco2)cc1	none
COc1ccc(O[C@H]2C=C[C@@H](c3ccccc3)O[C@H]2CO/N=C2/[C@H]3O[C@@H]3[C@@H](O)[C@H]3[C@H]2CCn2c(=O)n(-c4ccccc4)c(=O)n23)cc1	none (no result: D2 PAM-1, D2 ag-1, D2 antagonist, D2 ag-2, D2 PAM-2)
O=C(COC(=O)CC1CCCC1)Nc1cc2c(cc1Cl)C(=O)c1ccccc1C2=O	none
Cc1ccc(N2C(=O)c3cccc4c(N5CCN(C)CC5)ccc(c34)C2=O)c2cccnc12	D2 ag-1 32.0 | D3 ag inactive | D2 ag-3 inactive
